In PubChem BioAssay (EPA / NIEHS):
Calls of active or inactive are those of the source. Rule for the calls: active = hit-call score of the fitted dose curve at least 0.9, where 1 is the maximum; inactive = score below 0.9.

Each compound was assayed on Intercellular Adhesion Molecule 1 (ICAM1), ICAM1 (gene 3383) (assay: LTEA_HepaRG_ICAM1: Life Technologies and Expression Analysis (LTEA) Assay for Intercellular Adhesion Molecule 1 (ICAM1) using HepaRG (AID 2283507)). Details: mRNA level, 48 h; actives raise or lower the signal.
Method in brief: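 Readout is qRT-PCR mRNA level, normalized to three housekeeping genes and fitted bidirectionally against 0.5% DMSO vehicle. Human HepaRG cultures received compound for 48 h, top concentration 100 uM with half-log dilutions.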

outcome, inactive:
O=C(Oc1ccccc1)c1cccc(C(=O)Oc2ccccc2)c1
CC(=O)CC(c1ccccc1)c1c(O)c2ccccc2oc1=O (stereo unspecified)
C#CC(O)C(CC)CCCC (stereo unspecified)
CCCCC(CC)COP(=O)(OCC(CC)CCCC)OCC(CC)CCCC (stereo unspecified)
CCC(C)N(C)C(=O)c1cc2ccccc2c(-c2ccccc2Cl)n1 (stereo unspecified)

AC50, active:
COc1ccc(OC(F)(F)F)cc1CN[C@H]1CCCN[C@H]1c1ccccc1 75.7 µM

Each compound was assayed on Insulin-like growth factor-binding protein 1 (IGFBP1), IGFBP1 (gene 3484) (assay: LTEA_HepaRG_IGFBP1: Life Technologies and Expression Analysis (LTEA) Assay for Insulin-like growth factor-binding protein 1 (IGFBP1) using HepaRG (AID 2283508)). Details: mRNA level, 48 h; actives raise or lower the signal.
Method in brief: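 Thawed HepaRG cells are plated for 48 h, switched to serum-free induction medium, then dosed in duplicate for another 48 h (100 uM top, half-log steps). Lysates in RLT go to qRT-PCR, and gain or loss of signal is fitted relative to vehicle.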

outcome, inactive:
O=C(O)c1[nH]n(-c2ccc(S(=O)(=O)O)cc2)c(=O)c1N=Nc1ccc(S(=O)(=O)O)cc1
CCCCCCCCCCCCCCOS(=O)(=O)O
CC(=O)O
CC(C)COC(=O)CCCCC(=O)OCC(C)C
CC(C)(C)c1ccccc1
CC(C)NCC(O)c1ccc(O)c(O)c1 (stereo unspecified)
CCCCCCCCCC[N+](C)(C)[O-]
c1ccc2occc2c1
CC(=O)OCC(COC(C)=O)OC(C)=O
Oc1ccc(O)cc1
O=C(O)CC(O)(CC(=O)O)C(=O)O
NC=O
CC(COCC(C)OC(=O)c1ccccc1)OC(=O)c1ccccc1 (stereo unspecified)
Cc1cn([C@H]2C=C[C@@H](CO)O2)c(=O)[nH]c1=O
NCCOCCOCCN
C/C=C/c1ccc(OC)cc1
N[C@@H](Cc1c[nH]c2ccccc12)C(=O)O
OCC(O)CO
CC(=O)[C@@]1(O)CC[C@H]2[C@@H]3CCC4=CC(=O)CC[C@]4(C)[C@H]3CC[C@@]21C
O=C(Oc1ccccc1)c1cccc(C(=O)Oc2ccccc2)c1
CC(=O)CC(c1ccccc1)c1c(O)c2ccccc2oc1=O (stereo unspecified)
C#CC(O)C(CC)CCCC (stereo unspecified)
CCCCC(CC)COP(=O)(OCC(CC)CCCC)OCC(CC)CCCC (stereo unspecified)

AC50, active:
COc1ccc(C(=O)Nc2nc3ccccc3c(NCc3ccccc3)c2C#N)cc1 17.9 µM
CCN(CC)CCOc1ccc(C(=C(Cl)c2ccccc2)c2ccccc2)cc1 61.2 µM
COC(=O)[C@H]1[C@H]2C[C@@H]3c4[nH]c5cc(OC)ccc5c4CCN3C[C@H]2C[C@@H](OC(=O)c2cc(OC)c(OC)c(OC)c2)[C@@H]1OC 47.7 µM
CSc1ccc(Oc2ccc(S(N)(=O)=O)cc2CN(C)C)cc1C 69.7 µM
CCc1nc(N)nc(N)c1-c1ccc(Cl)cc1 57.7 µM
COc1ccc(OC(F)(F)F)cc1CN[C@H]1CCCN[C@H]1c1ccccc1 71.7 µM
CCC(C)N(C)C(=O)c1cc2ccccc2c(-c2ccccc2Cl)n1 (stereo unspecified) 57.6 µM

What follows are compounds tested on Interleukin 6 (IL6), IL6 (gene 3569) (assay: LTEA_HepaRG_IL6: Life Technologies and Expression Analysis (LTEA) Assay for Interleukin 6 (IL6) using HepaRG (AID 2283509)). Details: mRNA level, 48 h; actives raise or lower the signal.
Method in brief: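 qRT-PCR read-out of IL6 transcript, normalized to three housekeeping genes, after 48 h chemical exposure of HepaRG cells; 8-point half-log series, top 100 uM, 0.5% DMSO vehicle. Bidirectional curve fitting against DMSO baseline.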

outcome, inactive:
O=C(O)c1[nH]n(-c2ccc(S(=O)(=O)O)cc2)c(=O)c1N=Nc1ccc(S(=O)(=O)O)cc1
CCCCCCCCCCCCCCOS(=O)(=O)O
CC(=O)O
CC(C)COC(=O)CCCCC(=O)OCC(C)C
CC(C)(C)c1ccccc1
CC(C)NCC(O)c1ccc(O)c(O)c1 (stereo unspecified)
CCCCCCCCCC[N+](C)(C)[O-]
c1ccc2occc2c1
CC(=O)OCC(COC(C)=O)OC(C)=O
Oc1ccc(O)cc1
O=C(O)CC(O)(CC(=O)O)C(=O)O
COc1ccc(C(=O)Nc2nc3ccccc3c(NCc3ccccc3)c2C#N)cc1
NC=O
CC(COCC(C)OC(=O)c1ccccc1)OC(=O)c1ccccc1 (stereo unspecified)
Cc1cn([C@H]2C=C[C@@H](CO)O2)c(=O)[nH]c1=O
NCCOCCOCCN
C/C=C/c1ccc(OC)cc1
N[C@@H](Cc1c[nH]c2ccccc12)C(=O)O
OCC(O)CO
CCc1nc(N)nc(N)c1-c1ccc(Cl)cc1
CC(=O)[C@@]1(O)CC[C@H]2[C@@H]3CCC4=CC(=O)CC[C@]4(C)[C@H]3CC[C@@]21C
O=C(Oc1ccccc1)c1cccc(C(=O)Oc2ccccc2)c1
CC(=O)CC(c1ccccc1)c1c(O)c2ccccc2oc1=O (stereo unspecified)
C#CC(O)C(CC)CCCC (stereo unspecified)
CCCCC(CC)COP(=O)(OCC(CC)CCCC)OCC(CC)CCCC (stereo unspecified)
CCC(C)N(C)C(=O)c1cc2ccccc2c(-c2ccccc2Cl)n1 (stereo unspecified)

AC50, active:
CCN(CC)CCOc1ccc(C(=C(Cl)c2ccccc2)c2ccccc2)cc1 81.8 µM
COC(=O)[C@H]1[C@H]2C[C@@H]3c4[nH]c5cc(OC)ccc5c4CCN3C[C@H]2C[C@@H](OC(=O)c2cc(OC)c(OC)c(OC)c2)[C@@H]1OC 29.1 µM
CSc1ccc(Oc2ccc(S(N)(=O)=O)cc2CN(C)C)cc1C 88.2 µM
COc1ccc(OC(F)(F)F)cc1CN[C@H]1CCCN[C@H]1c1ccccc1 82.9 µM
